# From PubChem BioAssay AID449762 (Southern Research Specialized Biocontainment Screening …, 2010)
# Several values for one entry are separate records, joined by “and”; a condition that tells them apart may be missing. Equal entries are not always repeated. In all, about 330,000 compounds went through this assay and about 1,900 (0.58%) were called active. Roughly 4% stayed inconclusive and do not appear here. Only a sample is shown. Measured potencies and affinities stand elsewhere. Values without a mark were called inactive. Rule as the data show it: inconclusive = inhibition above about 70% without an active follow-up result; inactive = below that.
# Assay: M. tuberculosis growth inhibition, HTS (AID 449762);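 also: bacterial growth assessed after seven days of incubation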
# Conditions: M. tuberculosis H37Rv growth inhibition, 7H9 media; at 25 µM; hits give high values
row,SMILES,inhibition
1,CCN(c1ccccc1)S(=O)(=O)c1ccc(C(=O)Nc2ccncc2)cc1,48.8%
2,Cc1ccc2ncnc(NCCC(=O)O)c2c1,-11.8%
3,NC(=O)CSc1nnc(NC(=O)c2ccc(S(=O)(=O)N3CCCCC3)cc2)s1,4.86%
4,COc1cc2cnc(-c3ccccc3)c(-c3cc(OC)c(OC)c(OC)c3)c2cc1OC,27.5%
5,Fc1ccc2cnc(-c3ccccc3)c(-c3ccc(C(F)(F)F)cc3)c2c1,39.5%
6,CC(C)(C)c1ccc(OCCC(=O)NC2=NCCS2)cc1,48.1%
7,CCOc1ccc(OCCCC(=O)NC2=NCCS2)cc1,1.39%
8,O=c1ccc(-c2ccccc2)nn1Cc1ccccc1F,4.51%
9,COc1ccc(-c2cc(C(=O)NC(C)c3ccccn3)c3ccccc3n2)cc1OC (configuration not stated),-9.49%
10,CCCCCCCN1N=C(C)C(C(=O)c2ccccc2)C1=O (configuration not stated),64.7%
11,CC1=NN(c2ccccc2)C(=O)C1C(=O)c1cc([N+](=O)[O-])cc([N+](=O)[O-])c1 (configuration not stated),-4.74%
12,CN1CC(=O)N2C(c3cccc([N+](=O)[O-])c3)c3[nH]c4ccccc4c3C[C@H]2C1=O (some centres not stated),6.28%
13,CCOc1cc2c3c(c1)C1(Nc4ccccc4S1)C(=O)N3C(C)(C)CC2C (configuration not stated),22.3%
14,CCOc1cc2c3c(c1)C1(OCCO1)C(=O)N3C(C)(C)CC2C (configuration not stated),8.79%
15,O=C(CN1CCN(c2ccccc2)CC1)NC(=O)NCc1ccco1,-5.69%
16,CC(=O)Nc1ccc(S(=O)(=O)N(C)CC(=O)NC2=NCCS2)cc1,-7.06%
17,CC1(C)CC(=O)C(C2=NC(C)(C)Cc3ccccc32)=C(O)C1,-7.77%
18,CC1=NC(C)(C)Cc2ccccc21,-5.42%
19,O=C(CN(C(=O)c1ccccc1)N1C(=O)CCC1=O)c1cccs1,-6.33%
20,CCC1(CC)NC(=O)N(CC(=O)N2N=C(c3ccc(Cl)cc3)CC2c2ccco2)C1=O (configuration not stated),3.27%
21,CN1CC(=O)N(CC(=O)N2N=C(c3ccc(Cl)cc3)CC2c2ccco2)C1=O (configuration not stated),22.3%
22,O=C(N[C@@H]1C/C=C\C[C@@H](CC(=O)N(CCO)Cc2ccccc2)C(=O)N[C@@H](c2ccccc2)COC1=O)OCC1c2ccccc2-c2ccccc21,3.32%
23,COc1cc2sc(-c3ccc(S(C)(=O)=O)cc3)c(C(=O)NCCCCO)c2cc1OC,4.06%

row,SMILES,inhibition
1,CCc1c(C)nc(N2CCN(c3cccc(OC)c3)CC2)[nH]c1=O,-3.6%
2,Cc1ccc(-c2nc3ccc(Cl)cc3c(=O)n2O)cc1,54.8%
3,O=c1c2ccccc2nc(-c2ccc([N+](=O)[O-])cc2)n1O,30.3%
4,CSCCCNC(=S)Nc1ccc(N2CCOCC2)cc1N1CCOCC1,6.87%
5,Cc1cc(C)c(C(=O)COC(=O)c2nn(C)c(=O)c3ccccc23)cc1C,-5.14%
6,Cc1ccc(Sc2ccc(C(=O)N3CCOCC3)cc2[N+](=O)[O-])cc1,0.73%
7,O=C(O)/C=C/C(=O)Nc1ccc(O)cc1,-6.75%
8,O=C(O)/C=C/C(=O)Nc1ccc(C(=O)c2ccccc2)cc1,3.27%
9,CC(=O)C[C@H](O)CC(=O)[C@H]1OC(=O)[C@H](C)CCCCc2ccccc21,-1.44%
10,O=C(O)c1cc(N/N=C/c2ccc(-c3ccc(F)cc3)o2)ccc1Cl,13.7%
11,CCCn1c(CCC(=O)Nc2ccccc2Cc2ccccc2)nc2cc(S(=O)(=O)N3CCOCC3)ccc21,-3.41%
12,COc1ccc2noc3c2c1C(=O)c1ccccc1-3,38.9%
13,CCOc1ccc2noc3c2c1C(=O)c1ccccc1-3,6.97%
14,NC(=O)COc1ncnc2scc(-c3ccc(F)cc3)c12,-9.11%
15,c1ccc2c(c1)ncn2-c1ccc(-c2ccnc(-c3ccncc3)n2)cc1,-0.53%
16,c1ccc(-c2nccc(-c3ccc(-n4cnc5ccccc54)cc3)n2)cc1,16%
17,CCN(CC)S(=O)(=O)c1cccc(C(=O)NCCCn2ccnc2)c1,3.66%
18,CN1CCc2cccc3c2C1Cc1ccc(O)c(O)c1-3 (configuration not stated),35.5%
19,CN1CCc2cccc3c2[C@H]1Cc1ccc(O)c(O)c1-3,29.9% and 14.3% and 5.91%
20,COCCCNc1ncnc2sc3c(c12)CCC(C)C3 (configuration not stated),13.1%
21,CC1CCc2c(sc3ncnc(NCCN4CCOCC4)c23)C1 (configuration not stated),1.22%
22,COc1cc(C)cc(CN2CC=C(c3ccccc3)CC2)c1O,4.09%
23,Cn1nc(C(=O)NCC(c2cccs2)N2CCOCC2)c2ccccc2c1=O (configuration not stated),-7.54%

row,SMILES,inhibition
1,CCc1c(C)nc2cc(-c3cc(OC)cc(OC)c3)nn2c1N1CCN(CCN2CCOCC2)CC1,-1.99%
2,CCOCCN1CCN(c2c(C)c(C)nc3cc(-c4cc(OC)cc(OC)c4)nn23)CC1,-16.2%
3,COc1ccc(OC)c(NC(=O)c2ccc(S(=O)(=O)N3CCN(C)CC3)cc2)c1,-1.22%
4,Cc1ccc(CNS(=O)(=O)c2ccc(-n3cnnn3)c(C)c2)cc1,5.67%
5,COc1cccc(-c2c(-c3cc(OC)cc(OC)c3)n(C)c3ccc(-c4cnc(N5CCOCC5)nc4)cc23)c1,6.76%
6,COc1cc(OC)cc(-c2c(C#Cc3ccsc3)c3cc(-c4ccc(CN5CCOCC5)cc4)ccc3n2C)c1,1.54%
7,COc1ccc(NS(=O)(=O)c2cccc(C(=O)N3CCN(Cc4ccc5c(c4)OCO5)CC3)c2)cc1,12.7%
8,O=Cc1cn(-c2ccccc2)nc1-c1cccnc1,-1.66%
9,O=C(/C=C/c1cn(-c2ccccc2)nc1-c1cccnc1)N1CCCCC1,-0.1%
10,Cc1nc2c(-c3ccccc3)c(C)nn2c(C)c1CCC(=O)N1CCC2(CC1)OCCO2,8.75%
11,COc1cc(/C=C/C(=O)OCC(=O)NCCc2ccccc2)ccc1OC(F)F,-11.9%
12,N#C/C(=C/c1ccc(Sc2nc3ccccc3[nH]2)o1)c1cccc(F)c1,3%
13,N#C/C(=C\c1ccc(Sc2nc3ccccc3[nH]2)o1)c1ccccc1,-1.33%
14,CCOC(=O)Cn1nc(C)n(-c2ccccc2)c1=O,-8.51%
15,CN(C)c1ncnc2c1ncn2C1OC(CO)C(O)C1O (configuration not stated),-4.17%
16,C[C@H](Cc1ccccc1)Nc1ncnc2c1ncn2[C@@H]1O[C@H](CO)[C@@H](O)[C@H]1O,-4.76%
17,CCOc1ccccc1-n1nnnc1SCC(=O)OC,3.09%
18,Cc1cc(C)n2c(Br)c(CN3CCCC(C)C3)nc2n1 (configuration not stated),-0.64%
19,Clc1ccc(CN2C3=NCCN3c3ccccc32)cc1Cl,-11.7%
20,CCOc1cccc(-c2c(C(=O)N/N=C/c3sccc3C)nnn2-c2nonc2N)c1,3.18%
21,O=C(CSc1nc2ncccc2[nH]1)Nc1ccc2c(c1)OCO2,-7.9%
22,CCc1ccc(NC(=O)CSc2nc3ncc(Br)cc3[nH]2)cc1,49.8%
23,N#Cc1ccccc1OCc1cccc(S(=O)(=O)N2CCOCC2)c1,-6.86%

row,SMILES,inhibition
1,OCCN(CC#CC(O)(c1ccccc1)C1CCCC1)CCO (configuration not stated),3.68%
2,Cn1c(CCn2ccccc2=O)nc2cc(NC(=O)COc3ccccc3)ccc21,0.17%
3,CCCC(=O)N1CCCC(c2nc(-c3cccc(OC)c3)no2)C1 (configuration not stated),-8.11%
4,COc1ccc(N2CCN(C(=O)c3ccc(Oc4ccc(C(F)(F)F)cn4)cc3)CC2)cc1,10.5%
5,O=C(c1ccc(Oc2ccc(C(F)(F)F)cn2)cc1)N1CCN(c2ccccc2)CC1,46.7%
6,Cc1ccc(S(=O)(=O)N2CCCCC2)cc1NC(=O)COC(=O)c1ccccc1F,-3.82%
7,CCOc1ccc(NC(=O)CN(C)C(=O)c2c(-c3ccccc3Cl)noc2C)cc1OCC,1.46%
8,COc1ccccc1-n1cnnc1SCC(=O)Nc1cc(C)on1,-1.02%
9,COC(=O)c1c(C(=O)OC)c2n(c1C)CCC2,-2.13%
10,Cc1cc(C)c2ccc(C(=O)O)nc2c1O,-5.39%
11,Cc1cc(C)c2ccc(N)nc2c1O,-11.8%
12,CCOc1ccc2[nH]cc(C(=O)N3CCN(CC)CC3)c(=O)c2c1,5.18%
13,Cc1cccc(-c2noc(CCC(=O)Nc3ccc(C(N)=O)cc3)n2)c1,4.71%
14,COc1ccc(-c2noc(CCCC(=O)Nc3ccc(C(N)=O)cc3)n2)cc1,-3.01%
15,Cc1ccc(C)c(S(=O)(=O)N2CCN(C(=O)CCc3c[nH]c4ccccc34)CC2)c1,-3.94%
16,CSc1nsc(/C=C/Nc2ccc(F)cc2F)c1C#N,7.19%
17,CSc1nsc(/C=C/Nc2ccc(C)cc2)c1C#N,18.6%
18,O=c1c2cnn(-c3ccccc3)c2ncn1Cc1cccc(Cl)c1,0.84%
19,NNC(=O)COc1cccc(Oc2ccccc2)c1,7.98%
20,O=C(COc1ccccc1)Nc1ncccn1,-7.9%
21,Cc1ccc2c(c1)C1(OCCCO1)C(=O)N2CC#N,-7.17%
22,Cc1nc(CSc2ccc(Cl)cc2)cc(N2CCOCC2)n1,0.76%
23,O=S(=O)(Cc1cc(N2CCOCC2)nc(-c2ccccn2)n1)c1ccccc1,5.9%
